Test systems include DU-145 prostate; K-562 leukemia; MALME-3M melanoma; MDA-MB-231 breast; RXF 393 renal; SF-268 CNS; SF-295 CNS; SF-539 CNS; M14 melanoma; UACC-257 melanoma.
Common to all, as to experiment: NCI-60 one-dose screen, 48 h (100 = growth as untreated, 0 = no growth, -100 = all killed)
Holding throughout (details): 10 µM

Each structure is given as a SMILES string. About 83,000 compounds went through this panel and 20% of them were active in at least one assay; those are over-represented in the sample as a whole.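 Note: values are percent growth. 100 is the growth of untreated cells, values between 100 and 0 indicate rising inhibition; between -100 and 0 indicates cell death.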 Unmarked numbers belong to inactive results. Active and inactive are the calls of the source. How the source made its calls: active means growth percent below 10; inactive means the rest.

As to `CCn1c(SCCc2ccccc2)nnc1-c1nn(-c2ccc(Cl)cc2Cl)c(-c2ccc(Cl)cc2)c1C`, the growth in the assay on DU-145 prostate was 84.7%; with K-562 leukemia it was 48.1%; with MALME-3M melanoma, 96%; with MDA-MB-231 breast, 81.1%; with RXF 393 renal, 66%; in the assay on SF-268 CNS it was 77.4%. Moreover, the growth in the assay with SF-295 CNS is 65.7%; in the assay with SF-539 CNS, 85.9%; in the assay on M14 melanoma, 72.8%.
Regarding `COc1ccc(-c2cc(-c3cc(OC)ccc3OC)nc(N)c2C#N)cc1`, the growth in the assay with DU-145 prostate was 96.2%; in the assay on K-562 leukemia, 89.5%; with MALME-3M melanoma, 36.9%; with MDA-MB-231 breast, 56.3%; in the assay on RXF 393 renal, 70.5%; in the assay with SF-268 CNS it was 40.1%. In addition, the growth in the assay on SF-295 CNS is 64.7%; in the assay on SF-539 CNS, 57.8%; in the assay on M14 melanoma, 79.8%.
Regarding `Nc1ccccc1NC(=O)c1ccc(CCCC(=O)Nc2ccc(C3CC3N)cc2)cc1` (configuration not stated), the growth was 38.7% with DU-145 prostate; 25.4% in the assay with K-562 leukemia; 21.7% with MALME-3M melanoma; 47.5% with MDA-MB-231 breast; 20.8% with RXF 393 renal; 32.6% in the assay with SF-268 CNS. The results for the growth with SF-295 CNS, in the assay with SF-539 CNS and in the assay with M14 melanoma were 22.1%, 30.9% and 27%, respectively.
Consider `COc1cc2c3c(n(C4CCNCC4)c(=O)c2cc1OC)-c1cc2c(cc1C3=O)OCO2`, for which the growth is -92.8% (active) with DU-145 prostate; -48.8% (active) in the assay with K-562 leukemia; -68.4% (active) in the assay with MALME-3M melanoma; -69.1% (active) with MDA-MB-231 breast; -56.4% (active) with RXF 393 renal; -60% (active) in the assay with SF-268 CNS. The growth in the assay on SF-295 CNS is -70.7% (active); in the assay on SF-539 CNS, -65.8% (active); in the assay on M14 melanoma, -76.1% (active).
With `CC(=O)N[C@H](C(=O)N[C@@H](CCCNC(=N)N)C(=O)N[C@@H](CCCCN)C(=O)N[C@@H](CCCNC(=N)N)C(=O)N[C@]1(C)CCCCCC/C=C\CCC[C@@](C)(C(=O)N[C@@H](CCCNC(=N)N)C(=O)N[C@@H](CCC(=O)O)C(=O)N[C@@H](CC(C)C)C(=O)N[C@H](C(=O)N[C@@H](CCC(=O)O)C(N)=O)C(C)C)NC(=O)[C@H](CCC(N)=O)NC(=O)[C@H](CC(C)C)NC(=O)[C@H](CC(C)C)NC(=O)[C@H](CCCNC(=N)N)NC(=O)[C@H](CCCNC(=N)N)NC(=O)[C@H](CC(C)C)NC1=O)C(C)C`, the growth was -72.7% (active) with DU-145 prostate; -18.8% (active) in the assay on K-562 leukemia; -28.7% (active) with MALME-3M melanoma; -39.5% (active) in the assay with MDA-MB-231 breast; -51.5% (active) in the assay with RXF 393 renal; -51.5% (active) with SF-268 CNS. The values for the growth in the assay with SF-295 CNS, with SF-539 CNS and in the assay on M14 melanoma were 14.3%, -47% (active) and -41.9% (active), respectively.
`Cc1ccc(-c2c3c(N)nc(-c4cccnc4)nc3nc3c2c(C)nn3-c2ccccc2)cc1`: the growth is 98.1% with DU-145 prostate; 86.7% with K-562 leukemia; 91.9% in the assay with MALME-3M melanoma; 75.9% with MDA-MB-231 breast; 79% in the assay on RXF 393 renal; 80.7% in the assay on SF-268 CNS. The growth in the assay with SF-295 CNS was 96.1%; in the assay with SF-539 CNS, 45.8%; with M14 melanoma, 97.3%.
In the case of `O=C(CN1CCN(C(=O)c2ccccc2)CC1)Nc1ccccc1SCc1ccccc1`, the growth in the assay with DU-145 prostate was 101%; with K-562 leukemia, 66%; in the assay on MALME-3M melanoma it was 86.1%; in the assay with MDA-MB-231 breast it was 68.7%; with RXF 393 renal it was 111%; in the assay on SF-268 CNS, 90.9%. Besides, the results for the growth in the assay on SF-295 CNS, with SF-539 CNS and with M14 melanoma were 86.9%, 89.1% and 79.4%, respectively.
For `COc1cc(-c2csc(NC(=O)Nc3cc(C(F)(F)F)cc(C(F)(F)F)c3)n2)cc(OC)c1OC`, the growth in the assay on DU-145 prostate was 20.3%; in the assay on K-562 leukemia, 17.5%; with MALME-3M melanoma, 6.56% (active); in the assay with MDA-MB-231 breast, 14.4%; in the assay with RXF 393 renal, 47%; in the assay with SF-268 CNS it was 32.7%. The figures for the growth with SF-295 CNS, in the assay with SF-539 CNS and in the assay with M14 melanoma were -10.4% (active), 23% and 21.9%, respectively.
As for `C[C@]12CC[C@@H]3c4ccc(OS(=O)(=O)O)cc4CC[C@H]3[C@@H]1CC[C@@H]2NS(=O)(=O)c1ccc(-c2ccccc2)cc1`, the growth with DU-145 prostate was 75.3%; in the assay with K-562 leukemia, 26.8%; in the assay on MALME-3M melanoma, 60.8%; with MDA-MB-231 breast, 84.3%; in the assay on RXF 393 renal, 53.1%; in the assay with SF-268 CNS, 69.8%. Besides, the growth with SF-539 CNS is 90.1%; with UACC-257 melanoma, 77.2%; with M14 melanoma it was 62.8%.
As to `Cc1cn(-c2cccc(NC(=O)c3ccc(C)c(Nc4nccc(-c5cccnc5)n4)c3)c2)cn1`, the growth in the assay on DU-145 prostate is 13.3%; in the assay on K-562 leukemia it was -22.5% (active); in the assay on MALME-3M melanoma, 42%; in the assay with MDA-MB-231 breast, -48.5% (active); in the assay on RXF 393 renal, -49.5% (active); in the assay with SF-268 CNS, 15.8%. Also, the growth in the assay with SF-539 CNS is -33.3% (active); with UACC-257 melanoma it was 29.1%; with M14 melanoma, 22.6%.
With `Fc1ccc2[nH]cc(-c3nc(-c4ccsc4)cs3)c2c1`, the growth in the assay with DU-145 prostate was 108%; with K-562 leukemia it was 106%; with MALME-3M melanoma, 93%; with MDA-MB-231 breast, 79.5%; in the assay on RXF 393 renal, 100%; in the assay with SF-268 CNS, 99.8%. The growth in the assay on SF-295 CNS is 89.8%; in the assay with SF-539 CNS, 94%; in the assay with M14 melanoma, 93.7%.
`O=C1c2c(c3c4ccccc4n(CCCCCCN4CCOCC4)c3c3[nH]c4ccccc4c23)C(=O)N1O`: the growth is 109% in the assay on DU-145 prostate; -32.9% (active) in the assay on K-562 leukemia; 117% in the assay with MALME-3M melanoma; 48.5% with MDA-MB-231 breast; 90.3% in the assay with RXF 393 renal; 92.9% with SF-268 CNS. The results for the growth with SF-295 CNS, in the assay with SF-539 CNS and in the assay on M14 melanoma were 108%, 92.4% and 81.9%, respectively.
As to `CC(C)(C)c1ccc(S(=O)(=O)N[C@H]2CC[C@H]3[C@@H]4CCc5cc(O)ccc5[C@H]4CC[C@]23C)cc1`, the growth in the assay on DU-145 prostate is 62.9%; with K-562 leukemia, 17%; in the assay on MALME-3M melanoma it was 25.6%; in the assay on MDA-MB-231 breast it was 33.7%; in the assay with RXF 393 renal, 12%; in the assay on SF-268 CNS it was 50.9%. Further, the growth with SF-539 CNS was 78.7%; in the assay with UACC-257 melanoma, 68.7%; with M14 melanoma, 45.8%.

(Values after PubChem BioAssay (NCI).)
